Source: PubChem BioAssay (NCI)
Compounds without any hit were thinned out: in the full panel of roughly 79,000, 15% have a hit. Active and inactive are the calls of the source. No stated cut-off is given here; in the data, active means growth inhibition above about 70%; inactive means the rest.

Assays:
[1] = NCI Yeast Anticancer Drug Screen. Data for the rad52 strain (AID 147);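 further: 0% = growth of vehicle-treated control cultures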; settings: S. cerevisiae rad52 mutant growth inhibition, hits give high values
Summary of the method: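 Here a repair-compromised yeast strain receives each compound; its growth is then quantified and normalised to vehicle-only controls.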

[2] = NCI Yeast Anticancer Drug Screen. Data for the wt1 strain (AID 149);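 further: 0% = growth of vehicle-treated wt1 cultures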; settings: S. cerevisiae wt1 strain (SPY 50644) growth inhibition, hits give high values
Summary of the method: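 Readout: yeast growth inhibition, normalised to vehicle controls, in the wt1 strain exposed to test compounds.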

[3] = NCI Yeast Anticancer Drug Screen. Data for the rad50EPP+ strain (AID 151);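 further: 0% = growth of vehicle-treated control cultures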; settings: S. cerevisiae rad50 mutant strain, hits give high values
Summary of the method: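 Read-out is yeast growth inhibition relative to vehicle; cells used were the rad50EPP+ strain.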

[4] = NCI Yeast Anticancer Drug Screen. Data for the mgt1 strain (AID 153); settings: S. cerevisiae mgt1 mutant growth inhibition, hits give high values
Summary of the method: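 Measured: inhibition of mgt1 yeast growth by compound, normalized to vehicle-treated cultures.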

[5] = NCI Yeast Anticancer Drug Screen. Data for the rad50 strain (AID 155);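 further: 0% = growth of vehicle-only cultures of the same strain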; settings: S. cerevisiae rad50 strain growth inhibition, hits give high values
Summary of the method: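 Compounds were tested on a yeast strain with an engineered DNA damage repair alteration; the reported value is growth inhibition normalised to vehicle treatment.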

[6] = NCI Yeast Anticancer Drug Screen. Data for the mec2-1 strain (AID 157); settings: S. cerevisiae mec2-1 strain, hits give high values
Summary of the method: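 Using mec2-1 yeast: add compound, measure growth, express inhibition versus vehicle-treated cultures.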

[7] = NCI Yeast Anticancer Drug Screen. Data for the sgs1 mgt1 strain (AID 161);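 further: 0% = growth of cultures given vehicle only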; settings: S. cerevisiae sgs1 mgt1 strain, hits give high values
Summary of the method: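 This yeast growth screen uses a strain with defined DNA-repair lesions; compound-treated growth is compared with vehicle-treated growth.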

[8] = NCI Yeast Anticancer Drug Screen. Data for the CLN2oe strain (AID 163);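 further: 0% = growth of vehicle-only control cultures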; settings: S. cerevisiae CLN2oe strain, hits give high values
Summary of the method: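 Whole-cell yeast growth assay. A strain engineered for altered cell-cycle control received compound, and inhibition relative to vehicle-treated cultures was recorded.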

[9] = NCI Yeast Anticancer Drug Screen. Data for the cln2 rad14 strain (AID 165);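 further: 0% = growth equal to vehicle treated cultures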; settings: S. cerevisiae cln2 rad14 strain, hits give high values
Summary of the method: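 Yeast strain cln2 rad14, bearing defects in cell cycle control and DNA repair, serves as the test system; values reflect growth inhibition compared with vehicle.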

[10] = NCI Yeast Anticancer Drug Screen. Data for the bub3 strain (AID 167); settings: S. cerevisiae bub3 mutant strain, hits give high values
Summary of the method: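 Growth of a checkpoint-deficient yeast mutant is measured after compound exposure. Values represent inhibition relative to vehicle.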

[11] = NCI Yeast Anticancer Drug Screen. Data for the wt2 strain (AID 169);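 further: 0% = growth of vehicle-treated yeast cultures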; settings: S. cerevisiae wt2 strain growth inhibition, hits give high values
Summary of the method: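 Treated yeast vs. vehicle-treated yeast: growth inhibition determined.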

[12] = NCI Yeast Anticancer Drug Screen. Data for the mlh1 strain (AID 171);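 further: 0% = growth of vehicle-treated control cultures of the same strain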; settings: S. cerevisiae mlh1 strain growth inhibition, hits give high values
Summary of the method: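 A yeast strain with a defined genetic lesion serves as the test organism. Cultures receive compound or vehicle, and growth is measured.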

[13] = NCI Yeast Anticancer Drug Screen. Data for the sgs1 strain (AID 173);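 further: 0% = growth of vehicle-only control cultures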; settings: S. cerevisiae sgs1 mutant, hits give high values
Summary of the method: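 A genetically defined yeast mutant is incubated with the test compound, and its growth is compared to that of the same strain given vehicle.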

[14] = NCI Yeast Anticancer Drug Screen. Data for the mlh1 rad18 strain (AID 175); settings: S. cerevisiae mlh1 rad18 strain growth inhibition, hits give high values
Summary of the method: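 Steps: expose repair-defective yeast to compound; measure growth; express inhibition against vehicle-treated controls.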

[15] = NCI Yeast Anticancer Drug Screen. Data for the rad18 strain (AID 177); settings: S. cerevisiae rad18 mutant growth inhibition, hits give high values
Summary of the method: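 Measured value is growth inhibition of a yeast strain bearing a DNA repair alteration, referenced to vehicle-treated cells.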

[16] = at 5.0 µM (retest, dose inferred, filed as 0.5)
[17] = at 50.0 µM (retest, dose inferred, filed as 5.0)

Measured: growth inhibition

COc1cc(N)ccc1Nc1c2ccccc2nc2ccccc12
active: [1]; at 11.0 µM 70% | [1]; at 33.0 µM 82% | [1]; at 100.0 µM 86% | [3]; at 100.0 µM 88% | [4]; at 100.0 µM 89% | [5]; [16] 90% | [5]; at 11.0 µM 74% | [5]; at 33.0 µM 89% | [5]; [17] 95% | [5]; at 100.0 µM 91% | [6]; [17] 92% | [6]; at 100.0 µM 84% | [7]; [17] 97% | [7]; at 50.0 µM 84.9% | [8]; at 100.0 µM 81% | [9]; [17] 83% | [9]; at 50.0 µM 80.8% | [10]; [17] 86% | [10]; at 100.0 µM 85% | [11]; at 100.0 µM 86% | [12]; at 100.0 µM 80% | [13]; at 100.0 µM 92% | [14]; [16] 81% | [14]; [17] 94%
inactive: [1]; at 1.2 µM -4% | [1]; at 3.7 µM 33% | [2]; at 1.2 µM -17% | [2]; at 3.7 µM -16% | [2]; at 11.0 µM -19% | [2]; at 33.0 µM -17% | [2]; at 100.0 µM 69% | [3]; at 1.2 µM -9% | [3]; at 3.7 µM -11% | [3]; at 11.0 µM 10% | [3]; at 33.0 µM 59% | [4]; at 1.2 µM 2% | [4]; at 3.7 µM 25% | [4]; at 11.0 µM 32% | [4]; at 33.0 µM 51% | [5]; at 1.2 µM 6% | [5]; at 3.7 µM 32% | [5]; at 50.0 µM 36.3% | [6]; at 1.2 µM -45% | [6]; at 3.7 µM -30% | [6]; [16] 20% | [6]; at 11.0 µM -27% | [6]; at 33.0 µM 2% | [6]; at 50.0 µM 42.4% | [7]; [16] 58% | [8]; at 1.2 µM 29% | [8]; at 3.7 µM 11% | [8]; at 11.0 µM 6% | [8]; at 33.0 µM 29% | [9]; [16] 40% | [10]; at 1.2 µM 8% | [10]; at 3.7 µM 15% | [10]; [16] 42% | [10]; at 11.0 µM 14% | [10]; at 33.0 µM 28% | [10]; at 50.0 µM 63% | [11]; at 1.2 µM 6% | [11]; at 3.7 µM 9% | [11]; at 11.0 µM 9% | [11]; at 33.0 µM 31% | [12]; at 1.2 µM -24% | [12]; at 3.7 µM -15% | [12]; at 11.0 µM -16% | [12]; at 33.0 µM 11% | [13]; at 1.2 µM -16% | [13]; at 3.7 µM 1% | [13]; at 11.0 µM -4% | [13]; at 33.0 µM 36% | [14]; at 50.0 µM 65.7%

N#C/C(=C/c1c(Cl)cccc1Cl)C(N)=O
active: [1]; at 100.0 µM 96% | [2]; at 100.0 µM 96% | [4]; at 100.0 µM 98% | [5]; at 50.0 µM 77.2% | [5]; at 100.0 µM 97% | [6]; at 50.0 µM 74.8% | [6]; at 100.0 µM 97% | [10]; [17] 96% | [10]; at 100.0 µM 97% | [11]; at 100.0 µM 96% | [12]; at 33.0 µM 71% | [12]; at 100.0 µM 97% | [13]; at 33.0 µM 74% | [13]; at 100.0 µM 98% | [14]; [17] 76% | [15]; at 33.0 µM 81% | [15]; at 100.0 µM 97%
inactive: [1]; at 1.2 µM 0% | [1]; at 3.7 µM 5% | [1]; at 11.0 µM 13% | [1]; at 33.0 µM 63% | [2]; at 1.2 µM 13% | [2]; at 3.7 µM 13% | [2]; at 11.0 µM 10% | [2]; at 33.0 µM 47% | [3]; at 1.2 µM -24% | [3]; at 3.7 µM -29% | [3]; at 11.0 µM -30% | [3]; at 33.0 µM -24% | [3]; at 100.0 µM 57% | [4]; at 1.2 µM -4% | [4]; at 3.7 µM -15% | [4]; at 11.0 µM 1% | [4]; at 33.0 µM 63% | [5]; at 1.2 µM -10% | [5]; at 3.7 µM 3% | [5]; [16] 47% | [5]; at 11.0 µM 3% | [5]; at 33.0 µM 69% | [6]; at 1.2 µM -26% | [6]; at 3.7 µM -8% | [6]; [16] 46% | [6]; at 11.0 µM -7% | [6]; at 33.0 µM 58% | [7]; [16] -1% | [9]; [16] 45% | [10]; at 1.2 µM -5% | [10]; at 3.7 µM 4% | [10]; [16] 37% | [10]; at 11.0 µM 14% | [10]; at 33.0 µM 65% | [11]; at 1.2 µM -16% | [11]; at 3.7 µM -2% | [11]; at 11.0 µM -2% | [11]; at 33.0 µM 58% | [12]; at 1.2 µM -16% | [12]; at 3.7 µM -15% | [12]; at 11.0 µM 0% | [13]; at 1.2 µM 15% | [13]; at 3.7 µM 9% | [13]; at 11.0 µM 21% | [14]; [16] 34% | [14]; at 50.0 µM 61.7% | [15]; at 1.2 µM -19% | [15]; at 3.7 µM -11% | [15]; at 11.0 µM 6%

COC(=O)/C=C1/OC(c2ccc(Br)cc2)=C(Br)C1=O
active: [3]; at 100.0 µM 97% | [4]; at 100.0 µM 87% | [6]; [17] 85% | [6]; at 100.0 µM 71% | [7]; at 50.0 µM 86.2% | [10]; at 33.0 µM 70% | [10]; at 50.0 µM 72.8% | [10]; at 100.0 µM 95% | [11]; at 33.0 µM 76% | [11]; at 100.0 µM 95% | [15]; at 100.0 µM 92%
inactive: [1]; at 1.2 µM -25% | [1]; at 3.7 µM -22% | [1]; at 11.0 µM -18% | [1]; at 33.0 µM -7% | [1]; at 100.0 µM 38% | [2]; at 1.2 µM -16% | [2]; at 3.7 µM -13% | [2]; at 11.0 µM -29% | [2]; at 33.0 µM -11% | [2]; at 100.0 µM 16% | [3]; at 1.2 µM -6% | [3]; at 3.7 µM -7% | [3]; at 11.0 µM 0% | [3]; at 33.0 µM 59% | [4]; at 1.2 µM 3% | [4]; at 3.7 µM 3% | [4]; at 11.0 µM -7% | [4]; at 33.0 µM 7% | [5]; at 1.2 µM -35% | [5]; at 3.7 µM -28% | [5]; [16] 3% | [5]; at 11.0 µM -5% | [5]; at 33.0 µM -11% | [5]; [17] 36% | [5]; at 50.0 µM 17.6% | [5]; at 100.0 µM 65% | [6]; at 1.2 µM 9% | [6]; at 3.7 µM -1% | [6]; [16] 18% | [6]; at 11.0 µM -5% | [6]; at 33.0 µM 8% | [6]; at 50.0 µM 18.8% | [7]; [16] 12% | [7]; [17] 16% | [8]; at 1.2 µM 8% | [8]; at 3.7 µM 10% | [8]; at 11.0 µM 10% | [8]; at 33.0 µM 26% | [8]; at 100.0 µM 59% | [9]; [16] 2% | [9]; [17] 14% | [9]; at 50.0 µM 33.8% | [10]; at 1.2 µM 20% | [10]; at 3.7 µM 6% | [10]; [16] 32% | [10]; at 11.0 µM -12% | [10]; [17] 40% | [11]; at 1.2 µM -25% | [11]; at 3.7 µM -22% | [11]; at 11.0 µM -20% | [12]; at 1.2 µM -18% | [12]; at 3.7 µM -4% | [12]; at 11.0 µM -14% | [12]; at 33.0 µM -12% | [12]; at 100.0 µM 27% | [13]; at 1.2 µM -18% | [13]; at 3.7 µM -16% | [13]; at 11.0 µM -17% | [13]; at 33.0 µM -27% | [13]; at 100.0 µM 16% | [14]; [16] 11% | [14]; [17] 49% | [15]; at 1.2 µM -30% | [15]; at 3.7 µM -14% | [15]; at 11.0 µM -12% | [15]; at 33.0 µM 41%
